SMN2 splice up: SMN2 splice variant enhancement; HEK293 SMN2-luciferase splicing reporter, luminescence, 30-36 h; Potency, µM (titrated, usually from 46.1 µM), inactives show at the highest dose activity change, positive = activation, hits mostly activators; actives 2.8% (n = 210,000); AID 1458; further: % of control where 0% means no effect; nearly all actives have a fitted effect of over 55% in size
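HEK293 cells carry an SMN2 […]–luciferase reporter in which exon 7 inclusion puts luciferase in frame. Cells were plated 10-12 h before compound addition, then incubated 30-36 h at 37C. ONE-Glo luminescence was read; sodium butyrate at 4.5 mM final served as control.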
FLuc counter: counter-screen for miR-21 project: firefly luciferase inhibitors or activators. P08659. purified FLuc, Km substrates, luminescence inhibition. Potency, µM (highest dose often 57.5 µM), for the others: top-dose activity change, negative = inhibition, usual class: inhibitors. actives 6.9% (n = 360,000). AID 588342;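 further: plate controls were vehicle for no effect and reference inhibitor for full effect; nearly all actives have a fitted effect of over 55% in size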
Target sequence (P08659 whole entry, looked up): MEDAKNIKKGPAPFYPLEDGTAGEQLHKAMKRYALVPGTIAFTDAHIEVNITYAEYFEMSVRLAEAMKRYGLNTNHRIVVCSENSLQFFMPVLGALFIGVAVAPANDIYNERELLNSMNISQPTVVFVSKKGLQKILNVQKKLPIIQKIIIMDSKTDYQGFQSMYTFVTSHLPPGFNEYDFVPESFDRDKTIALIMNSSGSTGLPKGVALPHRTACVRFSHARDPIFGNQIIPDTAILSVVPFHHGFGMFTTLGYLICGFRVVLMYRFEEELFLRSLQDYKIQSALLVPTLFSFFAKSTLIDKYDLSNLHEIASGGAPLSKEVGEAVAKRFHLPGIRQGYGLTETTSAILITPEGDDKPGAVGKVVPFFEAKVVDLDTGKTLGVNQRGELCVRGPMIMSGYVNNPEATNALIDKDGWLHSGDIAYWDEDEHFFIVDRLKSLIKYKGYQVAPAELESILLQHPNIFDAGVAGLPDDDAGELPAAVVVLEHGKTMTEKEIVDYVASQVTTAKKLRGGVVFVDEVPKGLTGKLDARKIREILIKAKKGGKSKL
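Biochemical qHTS of compounds, final roughly 60 µM downward over six points, against 10 nM purified firefly luciferase using Km concentrations of substrates (10 uM D-luciferin, 10 uM ATP) in Tris acetate pH 7.5 buffer; luminescence output.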
ELG1 genotoxic: inducers of genotoxicity in HEK293T ELG1-luciferase cells; HEK293T ELG1-luciferase reporter, luminescence, 16 h; Potency, µM (titrated, usually from 46 µM), inactives show at the top dose activity change, positive = activation, usual class: activators; actives 1.3% (n = 330,000); AID 504466; further: % of control where 0% means no effect; nearly all actives have a fitted effect of over 60% in size
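Screening used a luciferase reporter fused to human ELG1 in HEK293T cells. Luminescence was read on a CCD plate imager after 16 hr exposure and 30 min ONE-Glo incubation.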
Rab9 promoter act: activates the Rab9 promoter | actives 2.8% (n = 320,000) | Huh7 Rab9 promoter-luciferase reporter, luminescence, 24 h | Potency, µM (series often up to 9.22 µM), for the others: at the top dose activation, negative = inhibition, hits mostly activators; further: % of control where 0% means no effect; nearly all actives have a fitted effect of over 60% in size
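Quantitative HTS format; Huh7 Rab9-luciferase reporter cells (1500/well) receive compound 2 h post-plating, incubate 24 h at 37 °C, then get luciferase reagent for 10 min before luminescence reading.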
NPC1 prom act: activates the NPC1 promoter; Huh7 NPC1 promoter luciferase reporter, 24 h; actives 2.4% (n = 320,000); Potency, µM (titrated, usually from 9.22 µM), inactives show top-dose activation, actives largely listed as activators; AID 485313; further: % of control where 0% means no effect; nearly all actives have a fitted effect of over 60% in size
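Compounds in DMSO were transferred onto Huh7 NPC1-luciferase reporter cells pre-incubated 2 h; after 24 h at 37 °C, Amplite reagent was dispensed and luminescence recorded 10 min later.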
KinaseGlo FLuc: blocks Kinase-Glo luciferase, a counter-screen artifact | Q27757 | Kinase-Glo luciferase, ATP luminescence, 8 min | Potency, µM (doses to about 38.3 µM), for the others: at the highest dose activity change, negative = inhibition, most hits filed as inhibitors | actives 0.28% (n = 200,000) | AID 1379; further: on the % scale 0 is the no-effect control and ±100 the full control effect; nearly all actives have a fitted effect of over 60% in size
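Compounds were added to a substrate mix at pH 7.2 (50 mM imidazole, 10 uM ATP, within the enzyme's linear range), followed by Kinase-Glo detection reagent; luminescence was measured after 8 minutes at ambient temperature.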
* marks the source's active call; other numbers are inactive results; ? = inconclusive; · = not tested or not shown; [ ] = dose if it differs, or a comment. This is a sample that favours compounds with a hit; in the whole collection about 7.4% have one here. The call rests on the fitted dose curve; in most records, active means well fitted curve in the direction sought with a large enough effect; inconclusive means small, poorly fitted or top-dose-only effect, or another doubt; inactive means no such curve, though single readings can be large; an effect the other way counts as inactive or inconclusive. Potency means the concentration at half of the fitted maximal effect.

SMILES	SMN2 splice up	FLuc counter	ELG1 genotoxic	Rab9 promoter act	NPC1 prom act	KinaseGlo FLuc
COc1cccc(C(=O)NC2=NCCS2)c1	2µM*	6µM*	?	0.56µM*	1µM*	-19%
Cc1csc(NC(=O)c2oc3ccccc3c2C)n1	·	1.7µM*	?	3.5µM*	3.2µM*	·
Cc1ccc(-c2ccc(/C=N/O)o2)cc1[N+](=O)[O-]	-5%	?	?	23%	6%	-5%
Cc1ccc(NC(=O)CN2C(=O)CCn3nc(-c4cccn4C)cc32)cc1	·	3%	·	·	·	·
CCN(CC)CCn1c2ccccc2c2nc3ccc([N+](=O)[O-])cc3cc21	·	?	23µM*	-1%	-6%	·
CC(=O)Nc1ccc2c(c1)OCCOCCOc1cc(NC(C)=O)ccc1OCCO2	·	5%	-6%	8%	0%	·
CCN1CCSc2ccc(C(=O)NC(C)c3ccccc3)cc21 (stereo not drawn)	11%	-4%	·	·	·	·
Cc1cccc2cc(/C=N/Nc3ccc(C(=O)O)cc3)c(Cl)nc12	·	0.67µM*	5.2µM*	0.4µM*	0.4µM*	·
c1cncc(Nc2nc(-c3cccs3)cs2)c1	11µM*	19µM*	9.2µM*	3.2µM*	?	-1%
Cc1cccc(NC(=S)NCc2ccc3c(c2)OCO3)c1	25%	-1%	1%	-9%	-2%	-2%
O=C(O/N=C(\c1ccccc1)c1ccccn1)c1cccc2ccccc12	25%	?	1%	-1%	-5%	-3%
N#Cc1cccc(NC(=O)N2CCCC3(CCN(C(=O)c4cc(C(F)(F)F)cc(C(F)(F)F)c4)CC3)C2)c1	-5%	·	·	·	·	-1%
CCOC(=O)C1CCN(C(=O)CSc2nccc(C)n2)CC1	0%	1%	6%	1%	0%	-1%
Cc1nn(-c2ccccc2)c(Cl)c1/C=N/NC(=O)c1ccnn1C	·	2.7µM*	15µM*	2.8µM*	1.4µM*	·
O=C(Nc1ccc(N2CCOCC2)c(F)c1)c1cccs1	·	4.3µM*	6.5µM*	0.4µM*	0.5µM*	·
O=C(CSCc1ccc(Cl)cc1Cl)Nc1ccccc1C(=O)Nc1ccc(C(=O)O)cc1	5%	19µM*	-3%	-7%	-5%	2%
CC(=O)Nc1cccc(C(=O)OCC(=O)NC(=O)c2ccccc2)c1	·	-13%	2%	0%	-1%	·
Oc1ccc(-c2nc3ccc4ccccc4c3c3c2CCC3)cc1O	-18%[1.84 µM]	24µM*	9%	1%	-2%	-1%
COc1ccc(C2OC(=O)CC2C(=O)NCc2ccc(Cl)cc2)cc1OC (stereo not drawn)	?	17µM*	?	?	?	1%
Nc1cccc2c1C(=O)N(C(=O)c1ccco1)C2=O	·	-11%	0%	1%	-6%	·
N#Cc1ccccc1OCC(=O)NNC(=O)CCNC(=O)c1ccccc1	·	·	1%	·	·	·
COc1cc(/C=C/[N+](=O)[O-])ccc1OC(=O)c1cc2ccccc2oc1=O	·	6µM*	?	10%	-18%	·
C/C(=N\Nc1cc(-c2ccccc2)nc(-c2ccccc2)n1)c1ccc(O)c(C)c1	·	0%	-3%	0%	-3%	2%
O=C(Nc1ccccc1F)Nc1ccccc1OC(F)F	-8%	?	0%	-3%	-5%	-2%
Cc1ccc(-c2cc(C(=O)Nc3cc(C(=O)O)ccc3C)c3ccccc3n2)cc1	·	11µM*	3%	-1%	-1%	·
SMILES	SMN2 splice up	FLuc counter	ELG1 genotoxic	Rab9 promoter act	NPC1 prom act	KinaseGlo FLuc
COc1ccc(C(=O)CNc2ccccc2CO)cc1	?	17µM*	?	-3%	10%	-27%
Brc1cc2c(cc1-c1nc3ccccc3s1)OCO2	·	12µM*	12%	27%	24%	·
Cc1ccc(C(=O)Nc2ccc(F)cc2F)o1	-8%	-20%	-1%	21%	11%	-2%
CN1CCC(OC(=O)c2cccc(Cl)c2)CC1	-3%	-4%	0%	1%	-1%	0%
CC(=O)O[C@]1(C(C)=O)CC[C@@H]2[C@@H]3C=C(Cl)C4=CC(=O)[C@H]5C[C@@H]5[C@]4(C)[C@H]3CC[C@]21C	-9%[20.6 µM]	·	·	·	·	3%[17.1 µM]
O=C(O)c1ccc2cc(-c3ccc(O)c(C45CC6CC(CC(C6)C4)C5)c3)ccc2c1	-80%	·	·	·	·	-1%
COc1cccc(/C=C/C(=O)OCC(=O)NCC2CCCO2)c1OC (stereo not drawn)	-5%	-7%	-4%	0%	4%	-2%
C/C(=N\NC(=O)CSCc1ccccc1Cl)c1cccc(NC(=O)c2ccccc2)c1	-65%	5%	-7%	-9%	-3%	7%
O=C(/C(=C(\[O-])c1ccccc1)[n+]1ccc2ccccc2c1)c1ccccc1	5%	24µM*	11%	2%	8%	-1%
Cc1ccc(C)c(Nc2cc(C(=O)NC3CCCCC3)c3ccccc3n2)c1	5%	-4%	·	·	·	·
CCOC(=O)c1c(-c2ccccc2)oc2ccc(OCc3ccccc3Br)cc12	-2%	0%	·	·	·	·
COc1ccc(-c2cc(C(=O)NCC3CCCO3)c3ccccc3n2)c(OC)c1 (stereo not drawn)	·	0%	-10%	-3%	-7%	·
Cc1ccc(NC(=O)CCn2nc(-c3ccccc3)c3ccccc3c2=O)c(C)c1	4%	-8%	·	·	·	·
O=C(NCCc1ccc(Cl)cc1)C(=O)NCC(c1ccc2c(c1)OCO2)N1CCOCC1 (stereo not drawn)	·	1%	·	·	·	·
c1cnc2ccc(-c3ccc4ncccc4c3)cc2c1	·	0.6µM*	?	0.45µM*	1µM*	·
CCOc1cc(C(=O)OCc2cc(=O)n3c(C)csc3n2)cc(OCC)c1OCC	·	-1%	·	·	·	·
Cn1c(CN2CCCC2)nc2cc(NC(=O)COc3ccc([N+](=O)[O-])cc3)ccc21	-41%	6%	-7%	-9%	-4%	1%
Cc1cc2nc(-c3ccc(=O)[nH]c3)n(C)c2cc1C	·	17µM*	10%	12%	5%	·
O=C1c2ccccc2C(=O)N1CCSc1ccccc1	?	4.3µM*	12µM*	?	2.8µM*	-5%
CCCCCCN1C=CC(=C2C(=O)c3ccccc3C2=O)C=C1	·	0.21µM*	0.18µM*	0.11µM*	?	8.9µM*
Cc1ccsc1C(=O)Nc1nccs1	·	?	25%	?	?	·
Nc1nc2ccc(-c3nc4ccccc4o3)cc2s1	7.9µM*	1.3µM*	?	0.63µM*	1.1µM*	-1%
CC(C)CCNC(=O)c1ccc(Cl)c(NC(=O)Cc2ccccc2)c1	9%	-11%	-1%	-2%	-1%	7%
CC1=NN(c2ccccc2)C(=O)C1N=Nc1cccc(O)c1 (stereo not drawn)	·	8.5µM*	?	1%	?	·
COc1ccc(NC(=O)c2cc(-c3ccc(OC)c(OC)c3)nc3ccccc23)c(OC)c1	·	7.6µM*	0%	18%	14%	·
c1ccc(Nc2ccc(-n3ccnc3)nn2)cc1	7%	?	6%	2%	-2%	-7%
Cc1cc(C)nc(Nc2n[nH]c(-c3ccccc3C)n2)n1	11µM*	9.5µM*	21µM*	1.8µM*	2µM*	-6%

Assay outcomes as filed in PubChem BioAssay.
